# Test results from PubChem BioAssay (NCI).
# Compounds without any hit were thinned out: in the full panel of roughly 83,000, 20% have a hit.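 Note: values are percent growth. 100 is the growth of untreated cells, values between 100 and 0 indicate rising inhibition; between -100 and 0 indicates cell death.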 A number with no mark means an inactive call. Active and inactive are the calls of the source. Rule for the calls: active = growth percent below 10; inactive = the rest.
# System: 786-0 renal
# Experiment: NCI-60 one-dose screen, 48 h (100 = growth as untreated, 0 = no growth, -100 = all killed)
# Details: 10 µM unless noted
row,SMILES,growth
1,Cn1cc(-c2nnc(-c3cn(C)c4ncccc34)o2)c2ccccc21,59.7%
2,Cc1ccc(C2=C/C(=C/c3ccc(Br)cc3)C(=O)N2CCc2ccc(S(N)(=O)=O)cc2)cc1,97.1%
3,COc1ccc2nc3cc(Cl)ccc3c(Nc3ccc(O)cc3)c2c1,84%
4,CCCCN(CC)CC(CC)Nc1cc(OC)cc2cccnc12 (configuration not stated),107%
5,O=C(Nc1cccc2ccccc12)c1cc2ccccc2cc1O,22.2%
6,C=C(C)[C@@H]1CC[C@]2(COCCC#N)CC[C@]3(C)[C@H](CC[C@@H]4[C@@](C)(CCCNCCC#N)[C@H](C(=C)C)CC[C@]43C)[C@@H]12,16.1% [100 µM]
7,Cc1ccc(-c2cn(C/C=C3\C=CN(S(=O)(=O)c4ccccc4)CC3)nn2)cc1,101%
8,CN(C)c1ccc(-c2ccc(-c3ccc(C(=N)N)cc3)s2)cc1,-63.9% (active)
9,CCOC(=O)c1nn(C2CCCCO2)c2ccc(NC(=O)CN3CCOCC3)cc12 (configuration not stated),98.3%
10,Cn1cc(-c2noc(-c3cn(C)c4ncc(Br)cc34)n2)c2cc(Cl)ccc21,53.7%
11,Cc1cc2c(C(C)C)c(O)c(O)c(C=NCc3ccoc3)c2c(O)c1-c1c(C)cc2c(C(C)C)c(O)c(O)c(C=NCc3ccco3)c2c1O,62.3%
12,Cc1cccc(C[C@H](NC(=O)Nc2ccc(C)cc2F)C(=O)N[C@@H]2C(=O)N3C[C@H](O)C[C@H]3C(=O)N3CCN(C)C[C@H]3C(=O)N[C@@H](C)C(=O)N3C[C@H](C)C[C@H]3C(=O)O[C@H]2C)c1,84.2%
